According to paper PMC3218832:

Columns and labels:
Test in all cases: protein binding microarray; high values mean tight binding
Conditions in all cases: dsDNA, one strand shown
[1] = target: RELARELA (p65 homodimer) (Homo sapiens, UniProt Q04206 1-307)
[2] = target: p50p50 homodimer (Homo sapiens, UniProt P19838 7-356)
[3] = target: T1, p52p52 homodimer (Homo sapiens, UniProt Q00653 4-332)
T1 sequence: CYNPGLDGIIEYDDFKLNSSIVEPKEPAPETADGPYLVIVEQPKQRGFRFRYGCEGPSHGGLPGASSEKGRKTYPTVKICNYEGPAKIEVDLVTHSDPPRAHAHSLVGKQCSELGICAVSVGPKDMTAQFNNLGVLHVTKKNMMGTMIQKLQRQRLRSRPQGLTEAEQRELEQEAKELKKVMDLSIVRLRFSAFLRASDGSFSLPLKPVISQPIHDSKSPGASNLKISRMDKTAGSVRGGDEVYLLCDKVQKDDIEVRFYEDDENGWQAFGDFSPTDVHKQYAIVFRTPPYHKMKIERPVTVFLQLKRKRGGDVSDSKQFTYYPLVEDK

[4] = target: RELA (p65) subunit of heterodimer;p50 subunit (Homo sapiens;Homo sapiens, UniProt Q04206;P19838 1-307;7-356)
Sequence of RELA (p65) subunit of heterodimer;p50 subunit (Q04206 1-307, chain 1 of 2): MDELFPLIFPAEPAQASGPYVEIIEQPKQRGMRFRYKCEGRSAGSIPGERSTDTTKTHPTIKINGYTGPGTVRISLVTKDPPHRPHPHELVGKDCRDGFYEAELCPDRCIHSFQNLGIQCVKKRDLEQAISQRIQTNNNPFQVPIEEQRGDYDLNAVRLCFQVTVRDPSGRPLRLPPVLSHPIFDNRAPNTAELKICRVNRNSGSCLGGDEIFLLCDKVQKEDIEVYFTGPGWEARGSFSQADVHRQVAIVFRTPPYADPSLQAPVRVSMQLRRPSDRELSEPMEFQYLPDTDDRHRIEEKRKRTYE
Sequence of RELA (p65) subunit of heterodimer;p50 subunit (P19838 7-356, chain 2 of 2): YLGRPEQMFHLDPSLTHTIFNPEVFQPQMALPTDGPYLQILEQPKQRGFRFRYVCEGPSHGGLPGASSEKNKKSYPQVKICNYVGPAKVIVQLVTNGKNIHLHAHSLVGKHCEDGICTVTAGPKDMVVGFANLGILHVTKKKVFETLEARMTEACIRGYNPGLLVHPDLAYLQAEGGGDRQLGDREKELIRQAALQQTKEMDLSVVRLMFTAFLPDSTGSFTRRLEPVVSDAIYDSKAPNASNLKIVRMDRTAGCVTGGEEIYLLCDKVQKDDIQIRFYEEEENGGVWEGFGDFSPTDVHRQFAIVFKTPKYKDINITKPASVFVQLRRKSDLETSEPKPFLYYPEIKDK

[5] = target: RELA (p65) subunit of heterodimer;p52 subunit (Homo sapiens;Homo sapiens, UniProt Q04206;Q00653 1-307;4-332)
[6] = target: RELB subunit;p50 subunit (Homo sapiens;Homo sapiens, UniProt Q01201;P19838 120-401;7-356)
[7] = target: T2, RELB subunit;p52 subunit (Homo sapiens;Homo sapiens, UniProt Q01201;Q00653 120-401;4-332)
T2 sequence 1: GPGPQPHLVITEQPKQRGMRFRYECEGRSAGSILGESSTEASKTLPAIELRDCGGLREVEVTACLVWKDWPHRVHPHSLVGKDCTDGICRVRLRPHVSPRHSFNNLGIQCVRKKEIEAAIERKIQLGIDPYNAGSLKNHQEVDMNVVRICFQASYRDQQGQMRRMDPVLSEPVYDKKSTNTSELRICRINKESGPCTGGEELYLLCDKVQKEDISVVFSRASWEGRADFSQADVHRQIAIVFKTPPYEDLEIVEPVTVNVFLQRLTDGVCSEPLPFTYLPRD
T2 sequence 2: T1 sequence

[8] = target: C-Rel subunit;p50 subunit (Homo sapiens;Homo sapiens, UniProt Q04864;P19838 1-285;7-356)
[9] = target: T3, C-Rel subunit;p52 subunit (Homo sapiens;Homo sapiens, UniProt Q04864;Q00653 1-285;4-332)
T3 sequence 1: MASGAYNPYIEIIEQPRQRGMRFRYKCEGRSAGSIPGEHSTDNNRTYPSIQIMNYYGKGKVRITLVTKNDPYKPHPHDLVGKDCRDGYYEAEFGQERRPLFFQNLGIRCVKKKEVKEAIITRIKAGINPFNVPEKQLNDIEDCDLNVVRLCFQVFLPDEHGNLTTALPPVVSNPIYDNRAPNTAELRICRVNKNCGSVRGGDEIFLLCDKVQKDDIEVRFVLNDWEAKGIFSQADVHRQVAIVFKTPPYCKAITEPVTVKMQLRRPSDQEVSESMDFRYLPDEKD
T3 sequence 2: T1 sequence

Sequence of RELARELA (p65 homodimer) (Q04206 1-307): as the sequence (Q04206 1-307, chain 1 of 2) above
Sequence of p50p50 homodimer (P19838 7-356): as the sequence (P19838 7-356, chain 2 of 2) above

Sequence | binding signal [1] [z-score] | binding signal [2] [z-score] | binding signal [3] [z-score] | binding signal [4] [z-score] | binding signal [5] [z-score] | binding signal [6] [z-score] | binding signal [7] [z-score] | binding signal [8] [z-score] | binding signal [9] [z-score]
AGGTGGTCCCT | -0.0291 | 0.913 | 0.63 | 0.18 | 0.558 | 0.666 | 0.659 | 0.227 | 0.391
GAGGTTCTCCC | 0.0177 | 0.0309 | -0.068 | -0.00394 | -0.121 | 0.333 | 0.107 | -0.166 | -0.0434
AGATTTATCCC | -0.076 | -0.338 | -0.0792 | -0.321 | -0.11 | -0.291 | -0.135 | 0.062 | -0.0889
CGAGTTCTCCC | 0.00528 | 0.1 | -0.0592 | 0.0957 | -0.132 | 0.367 | 0.182 | -0.0444 | -0.16
AGATGGTCCCC | -0.243 | 0.441 | 0.342 | 0.0737 | 0.172 | 0.435 | 0.355 | 0.292 | 0.217
AGAAAGTCCCC | 1.93 | 1.38 | 2.13 | 1.84 | 1.96 | 2.19 | 1.93 | 1.62 | 1.91
AGAGTAGCCCT | -0.721 | -1.16 | -0.729 | -0.963 | -0.869 | -0.78 | -0.814 | -1.22 | -0.688
CAGGAGGTCCT | 0.426 | -1.52 | -0.389 | -0.781 | -0.822 | -0.523 | -0.466 | -0.953 | -0.415
AAATTTCCCCC | 2.97 | 1.66 | 2.84 | 2.63 | 2.41 | 2.88 | 2.69 | 2.02 | 2.57
CAGGTCATCCT | -0.599 | -1.84 | -0.537 | -1.21 | -1.08 | -1.24 | -0.916 | -1.52 | -1.02
AAATGAGTCCT | -0.142 | -1.04 | -0.602 | -0.991 | -0.866 | -0.889 | -0.596 | -1.08 | -0.769
GAAGGGCTCCC | -1.08 | -1.07 | -0.651 | -0.8 | -0.916 | -0.771 | -0.771 | -1.05 | -0.778
CAGTGGCTCCC | -0.478 | -1.44 | -0.661 | -0.743 | -0.817 | -0.932 | -0.764 | -1.22 | -0.857
GGATGTCCCCC | 0.799 | 1.11 | 1.17 | 1.69 | 1.37 | 1.27 | 1.47 | 1.1 | 1.45
GAAGATGCCCC | 0.0529 | 0.407 | 0.0127 | 0.599 | 0.186 | 0.421 | 0.376 | 0.679 | 0.228
AAGAGATCCCT | -0.452 | -0.0204 | -0.142 | -0.376 | -0.411 | 0.117 | -0.279 | -0.41 | -0.484
CGGTGCTTCCC | 0.809 | 0.562 | 2.72 | 1.22 | 1.98 | 1.09 | 2.06 | 0.924 | 2.22
CAAGGTACCCT | -0.567 | -0.267 | -0.0886 | -0.499 | -0.317 | -0.0446 | -0.391 | -0.833 | -0.57
AAAAGGATCCT | -0.683 | -1.24 | -0.703 | -1.11 | -1.09 | -1.05 | -0.866 | -1.6 | -0.998
CAAAGGCCCCC | -1.53 | 0.336 | 0.0392 | 0.041 | 0.0834 | 0.123 | 0.14 | -0.0908 | 0.0137
GAGGGCACCCT | -0.976 | -1.27 | -0.651 | -0.906 | -0.74 | -0.75 | -0.795 | -1.04 | -0.757
AAGTTATCCCC | 0.516 | 1.08 | 0.864 | 0.995 | 0.69 | 1.26 | 1.11 | 1.16 | 0.506
CAAGGATTCCC | 1.01 | 0.585 | 0.314 | 0.704 | 0.382 | 0.457 | 0.419 | 0.93 | 0.576
AGAGGCGTCCC | -0.0545 | -0.0189 | 0.07 | -0.193 | -0.01 | 0.139 | 0.267 | -0.234 | -0.17
AGAGTATTCCC | 1.05 | 0.224 | 0.305 | 0.534 | 0.292 | 0.0188 | 0.0238 | 0.73 | 0.396
CAAAAGTTCCC | 1.7 | 0.79 | 0.496 | 0.839 | 0.661 | 0.674 | 0.512 | 0.746 | 0.598
CGAAGCATCCT | -1.05 | -3.51 | -0.775 | -1.25 | -1.09 | -1.1 | -1.02 | -1.65 | -1
GAGTGGATCCT | -0.466 | -1.11 | -0.663 | -0.846 | -1 | -1.04 | -0.919 | -1.49 | -0.92
GAAGAAGCCCT | -0.988 | -1.65 | -0.651 | -0.934 | -0.868 | -1.04 | -0.801 | -1.08 | -0.998
AAATGTGCCCC | 0.655 | -0.0191 | 0.195 | 0.499 | 0.0761 | 0.0211 | 0.23 | 0.81 | 0.211
